From PubChem BioAssay AID1851 (National Center for Advancing Translational Sciences (NCATS), 2009) come the findings set out here.

Molecules are shown by their SMILES. About 5,700 (36%) of roughly 16,000 compounds were called active. Inconclusive results (about 24%) are left out. The list shows a part of the results. Unmarked numbers belong to inactive results. Calls come from the whole dose curve; as a rule, active = well fitted curve in the direction sought with a large enough effect; inconclusive = small, poorly fitted or top-dose-only effect, or effect the other way; inactive = no such curve, though single readings can be large or run the other way.
% is set by controls: 0 for no effect and ±100 for the full control effect.

The target of the assay is Cytochrome P450 1A2 (Homo sapiens) (UniProt P05177). Description: Cytochrome panel assay with activity outcomes. As to conditions: recombinant CYP, pro-luciferin dealkylation, luminescence, p450-cyp1a2; series mostly up to 57.1 µM; activity, negative = inhibition: at the top concentration.
Sequence of Cytochrome P450 1A2 (Homo sapiens) (P05177 whole entry, looked up): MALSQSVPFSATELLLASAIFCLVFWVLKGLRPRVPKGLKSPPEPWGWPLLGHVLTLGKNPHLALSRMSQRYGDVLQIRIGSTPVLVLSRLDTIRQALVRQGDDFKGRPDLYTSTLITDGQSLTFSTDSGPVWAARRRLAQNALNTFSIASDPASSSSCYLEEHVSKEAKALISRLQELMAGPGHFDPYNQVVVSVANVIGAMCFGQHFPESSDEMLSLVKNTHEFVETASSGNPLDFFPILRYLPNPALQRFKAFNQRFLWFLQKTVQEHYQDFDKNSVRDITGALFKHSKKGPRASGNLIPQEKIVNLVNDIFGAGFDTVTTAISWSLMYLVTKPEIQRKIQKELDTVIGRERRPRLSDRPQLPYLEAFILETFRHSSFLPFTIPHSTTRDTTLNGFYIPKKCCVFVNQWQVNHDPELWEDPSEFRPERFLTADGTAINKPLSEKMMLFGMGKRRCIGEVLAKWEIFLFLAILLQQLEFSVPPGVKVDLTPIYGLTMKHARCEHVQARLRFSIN
Regarding `COc1cc(CC(=O)O)ccc1O`, the “activity, negative = inhibition” value was 0.616%.

Regarding `O=C(NCCCN1CCCCCC1)C1CC(=O)N(CCc2ccccc2)C1` (stereo not drawn), the “activity, negative = inhibition” value was -4.71%.

On to `CCCCCC/C(C)=C1/SC(=S)NC1=O`, for which the AC50 was 2.51 µM (active). In the case of `Cn1cccc1/C=N/NC(=O)c1sc2ccccc2c1Cl`, the AC50 was 0.891 µM (active).

Regarding `O=C(CSc1nc2ccc([N+](=O)[O-])cc2s1)c1ccc2ccccc2c1`, the AC50 was 3.16 µM (active).

In the case of `CC(C)Oc1ccc2c(=O)c3cc(C(=O)O)ccc3oc2c1`, the “activity, negative = inhibition” value was -20.5%.

`COC(=O)Cn1cnc(=O)c(C#N)c1/C=C/N(C)C`: the “activity, negative = inhibition” value is -9.35%.

With `CN=C(N)/N=C(\N)Nc1cc2ccccc2c2ccccc12`, the AC50 is 0.251 µM (active).

For the molecule `CCc1cc2c(nc1CC)CCN(CC/C(C)=N/OC[C@@H](O)COCc1ccco1)C2`, the activity, negative = inhibition was -8.65% [at 11.4 µM].

With `CN1C2C=C(N(CCc3c[nH]c4ccccc34)C(=O)c3ccc(Cl)cc3)CC1CC2` (stereo not drawn), the “activity, negative = inhibition” value is 14.6%.

As to `COc1ccc(C(=O)N2CCC3(CCN(C)CC3)CC2)cc1`, the “activity, negative = inhibition” value was -19.3%.

As to `CSc1ccc2c(c1)[C@H](N1CCN(C)CC1)Cc1ccccc1S2`, the AC50 is 31.6 µM (active).

Consider `CCC(C)(C)N=C(NC#N)Nc1cccnc1`, for which the AC50 is 12.6 µM (active).

With `Cc1cc(NS(=O)(=O)c2ccc(NC(=O)CN3C(=O)c4ccccc4C3=O)cc2)nc(C)n1`, the “activity, negative = inhibition” value is 3.64%.

For `CCCc1nnc(NC(=O)c2cccs2)s1`, the AC50 is 0.631 µM (active).

Regarding `CCOc1cccc(/C(O)=C2/C(=O)C(=O)N(Cc3ccco3)C2c2ccncc2)c1` (stereo not drawn), the AC50 is 25.1 µM (active).

Take `Cc1noc(C)c1-c1nccc(N2CCN(C)CC2)n1`: the AC50 is 2 µM (active).

As to `CCOC(=O)c1sc(C)c(C(=O)NCC(C)(C)CN(C)C)c1N`, the “activity, negative = inhibition” value was -3.26%.

For `CC(C)NC(=O)CC(=O)N/N=C/c1ccc(Br)cc1`, the half-maximal activity concentration (AC50) is 1.41 µM (active).

For the molecule `CC1(C)CC(=O)C(CCC(=O)c2ccccc2)C(C)(C)N1` (stereo not drawn), the “activity, negative = inhibition” value was -7.19%.

For the molecule `Cc1nc2c(C(=O)NCc3ccc4c(c3)OCO4)c[nH]n2c(=O)c1Cc1ccccc1F`, the AC50 is 12.6 µM (active).

As for `CN(C)c1ncc2nc(-c3ccc(F)cc3)c(=O)n(C3CC3)c2n1`, the AC50 is 1.58 µM (active).

Turning to `N#Cc1cccc(-c2cc(-n3ccnc3)ncn2)c1`, the AC50 was 0.126 µM (active).

In the case of `C[C@H](O)C(=O)Nc1c(I)c(C(=O)NC(CO)CO)c(I)c(C(=O)NC(CO)CO)c1I`, the activity, negative = inhibition was 0.269% [at 25.6 µM].

As for `COc1ccc(Oc2ncc3nc(C)c(=O)n(C)c3n2)cc1`, the AC50 was 12.6 µM (active).

As for `CC(/C=N/n1c(-c2cccnc2)n[nH]c1=S)=C\c1ccccc1`, the AC50 was 0.141 µM (active).

As for `COc1ccccc1CNc1ncncc1-c1cccc(C#N)c1`, the AC50 was 10 µM (active).

For `O=C(O)NCC1CCCCC1` (tested in a mixture with another compound), the activity, negative = inhibition was -10.2% [at 11.4 µM].

In the case of `NC1=C2NC=N[C@@H]2N(C/C=C\c2ccccc2)C=N1`, the activity, negative = inhibition was -12.4% [at 2.29 µM].

Regarding `CCOC(=O)C(C(=O)NCc1ccc(C)cc1)c1ncc(C(F)(F)F)cc1Cl` (stereo not drawn), the AC50 is 10 µM (active).

For `N#Cc1c(-c2ccccc2)cc(C2CC2)nc1SCC(=O)c1cccs1`, the AC50 was 0.562 µM (active).

With `Cc1cc(SCC(=O)c2cccs2)nc2c(C)cccc12`, the AC50 was 0.891 µM (active).

Turning to `N=C(N)SCc1cccc(-c2nc3ccccc3c(=O)o2)c1`, the activity, negative = inhibition is -10.3% [at 2.29 µM].

In the case of `COc1ccc(S(=O)(=O)N2CC3C4C=CC(C4)C3C2)cc1` (stereo not drawn), the “activity, negative = inhibition” value is -14%.

As to `Cc1cccc(C)c1NC(=O)CSc1nc(C)c(CC(=O)c2ccc(Br)cc2)c(C)c1C#N`, the “activity, negative = inhibition” value is -4.64%.

As for `Cc1cnc(CNc2ncnc3ccc(-c4ccoc4)cc23)cn1`, the AC50 is 12.6 µM (active).

As to `N#CC(=C(/N)Sc1ccccc1N)/C(C#N)=C(/N)Sc1ccccc1N`, the AC50 is 12.6 µM (active).

`CC(=O)N(O)CCCCCNC(=O)CCC(=O)N(O)CCCCCNC(=O)CCC(=O)N(O)CCCCCN`: the “activity, negative = inhibition” value is -5.91% [at 25.6 µM].

For `O=C(c1cccc(F)c1)N1CCC2(CCN(Cc3ccccc3)CC2)CC1`, the “activity, negative = inhibition” value is -8.19%.

With `Cc1cccc(C(=O)N/N=C/c2ccc(OCC(=O)N3CCCCC3)cc2)c1`, the “activity, negative = inhibition” value was -9.71%.

Take `COc1ccc(N2CCN(CCNC(=O)C3CCN(S(=O)(=O)c4cccs4)CC3)CC2)cc1`: the “activity, negative = inhibition” value was -8.48%.

`COc1cc(CNCCc2ccccc2)ccc1OCC(=O)NC(C)(C)C`: the “activity, negative = inhibition” value was -16.3%.

With `O=S1(=O)N[C@H]2CC[C@@H]3NS(=O)(=O)N[C@H]4CC[C@H](N1)N4S(=O)(=O)N23`, the activity, negative = inhibition was 2.05% [at 11.4 µM].

For the molecule `CN1CCN(c2ccc([N+](=O)[O-])cc2S(=O)(=O)N2CCOCC2)CC1`, the “activity, negative = inhibition” value was 6.31%.

For `CCOc1ccc(N(CC(=O)NCc2ccc(OC)cc2)S(=O)(=O)c2c(C)noc2C)cc1`, the “activity, negative = inhibition” value is -6.85%.

As usually defined, the AC50 is the concentration giving half of the maximal activity seen.

`COc1ccccc1-c1cc(Nc2ccn[nH]2)ncn1`: the AC50 was 0.631 µM (active).

Take `Cc1ccc(S(=O)(=O)Nc2ccc(=O)n(Cc3ccc(Cl)c(Cl)c3)c2)cc1`: the AC50 is 25.1 µM (active).

Regarding `CC(=O)N1CCC2(CCN(Cc3ccccc3)CC2)CC1`, the “activity, negative = inhibition” value is -1.26%.
